# Screens from PubChem.
# CatS block = inhibitors of human cathepsin S, biochemical, compound mixtures; P25774; recombinant cathepsin S, AMC dipeptide fluorescence, pooled mixtures; inhibition, %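 (tested at 5 µM per compound within 10-compound mixtures)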; hit rate 0.06% among 62,000; AID 501, 2006; in the data active means inhibition above about 32%, passing the limit was not always enough; inconclusive means no clear call, values can overlap the other calls
# CatG inh = human cathepsin G inhibitors, primary screen, biochemical, pooled compound mixtures, AMC fluorescence; inhibition, % at 5 µM (by protocol); hit rate 0.2% among 62,000; P08311; purified enzyme, AMC-tetrapeptide fluorescence;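 active means inhibition above 20% in each of the two mixture wells holding the compound; inactive means inhibition of 20% or less in either well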
# C1s block = complement C1s protease inhibitors, primary screen, biochemical, 10-compound mixtures; hit rate 0.16% among 62,000; Complement C1s subcomponent (Homo sapiens), P09871; mean inhibition % of two 10-compound mixtures (active compounds read high), % at 5 µM (by protocol); purified C1s, fluorogenic AMC substrate, pooled mixtures;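 active means inhibition above 20% in each of the two 10-compound mixture wells holding the compound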
# Target sequence (P09871 16-437 limits assumed): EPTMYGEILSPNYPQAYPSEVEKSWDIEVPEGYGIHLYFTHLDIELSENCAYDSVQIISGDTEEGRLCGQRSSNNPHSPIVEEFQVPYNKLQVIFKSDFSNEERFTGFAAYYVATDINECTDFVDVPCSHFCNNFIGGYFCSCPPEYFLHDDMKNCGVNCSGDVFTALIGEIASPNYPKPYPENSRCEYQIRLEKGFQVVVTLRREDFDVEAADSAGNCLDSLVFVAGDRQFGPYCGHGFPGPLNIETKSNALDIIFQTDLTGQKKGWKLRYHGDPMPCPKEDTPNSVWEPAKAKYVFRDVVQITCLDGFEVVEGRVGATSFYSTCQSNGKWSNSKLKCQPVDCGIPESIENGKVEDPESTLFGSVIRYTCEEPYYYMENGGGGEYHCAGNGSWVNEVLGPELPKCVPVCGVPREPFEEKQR
# Target sequence (P09871 438-688 limits assumed): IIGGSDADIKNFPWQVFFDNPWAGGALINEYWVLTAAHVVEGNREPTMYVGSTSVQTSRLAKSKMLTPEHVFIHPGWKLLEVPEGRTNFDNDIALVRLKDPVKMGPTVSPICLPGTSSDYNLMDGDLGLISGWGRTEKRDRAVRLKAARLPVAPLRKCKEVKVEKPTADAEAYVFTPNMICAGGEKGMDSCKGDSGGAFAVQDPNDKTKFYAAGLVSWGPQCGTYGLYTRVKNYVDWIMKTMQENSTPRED
# CatL inh = inhibitors of human cathepsin L, biochemical; purified cathepsin L, fluorogenic substrate, fluorescence; inhibition, %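 (tested at 10 µM)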; hit rate 0.17% among 58,000; in the data active means inhibition above about 45%
# CatB inh = human cathepsin B inhibitors, primary screen, biochemical, fluorogenic substrate; P07858; purified cathepsin B, fluorescence; inhibition, %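 (tested at 10 µM)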; hit rate 0.1% among 63,000; AID 453, 2006; in the data active means inhibition above about 21%
# CatB mixtures = cathepsin B inhibitors from pooled compounds, primary screen, biochemical, compound mixtures, AMC fluorescence; P07858; inhibition, %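 (ten-compound pools at 5 µM per compound and 50 µM total)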; hit rate 0.06% among 62,000; Purified cathepsin B, AMC dipeptide fluorescence; in the data active means inhibition above about 22%, passing the limit was not always enough; inconclusive means no clear call, values can overlap the other calls
# Hits are given with their value; . = inactive; ? = inconclusive; / = no result shown. Hits are enriched below; roughly 0.54% of the tested compounds scored in any of these assays.
SMILES,CatS block,CatG inh,C1s block,CatL inh,CatB inh,CatB mixtures
CC1CCN(C(=O)C2CCN(C(=O)c3cc4sccc4n3Cc3ccc(F)cc3)CC2)CC1,.,.,.,54.0,.,.
CCOC(=O)C(C(=O)OCC)N(C#N)c1nc(SC)nc(N(C)C)n1,/,/,/,78,27,/
COc1ccccc1-c1c(C#N)c(SCC(=O)N2CCCC2)nc(C)c1C(N)=O,.,25,.,.,.,.
O=C(c1ccco1)N1C(=O)c2cccc3cccc1c23,.,.,25,.,.,.
CCOC(=O)CSc1nnc(Cc2ccccc2)n1Cc1ccco1,.,.,.,92.3,.,.
COc1ccccc1OCc1nnc(SCC(=O)c2cc(Cl)ccc2OC)o1,.,.,.,.,.,.
Cn1c(=O)n(CCc2ccccc2)c(=O)c2c1nc1n2CCCN1c1ccc(F)cc1,.,.,.,.,.,.
CC(C)NC(=O)C1CCN(C(=O)c2cc3sccc3n2Cc2ccc(F)cc2)CC1,.,.,.,.,.,.
COc1ccc2c(c1)CCc1c(C(=O)NC3CCCCC3)noc1-2,.,74,.,.,.,.
CCCCc1c(C)nn(-c2nnc3c4ccccc4n(C)c3n2)c1C,/,/,/,94.3,.,/
Cn1c(C(=O)NCCN2CCc3ccccc3C2)cc2c(=O)n(C)c3ccccc3c21,73.6,.,.,.,.,.
CC(c1nnc(SCC(=O)NC(=O)NCc2ccco2)n1-c1ccc(Cl)cc1)N(C)C (configuration not stated),.,.,.,60.8,.,.
COc1ccccc1OCC(=O)Nc1oc(-c2ccccc2)c(-c2ccccc2)c1C#N,.,.,.,/,55,.
CC1CCN(S(=O)(=O)c2ccc(S(=O)(=O)NCC3COCCO3)cc2)CC1 (configuration not stated),.,.,.,.,.,.
O=C(c1csc2c1CCCC2)N1CCN(c2ncccn2)CC1,.,.,.,.,.,.
COc1cc2c(cc1OC)C(C(=O)NCc1cccnc1)C(c1cccnc1)N(C)C2=O (configuration not stated),.,.,.,.,.,.
c1ccc2c(-c3nc4ncccc4o3)cccc2c1,.,.,.,.,.,.
CC1=C(C#N)C(C(F)(F)F)(C(F)(F)F)N=C(c2ccco2)N1,.,.,.,/,.,.
O=C(Oc1cc2oc(=O)c3c(c2cc1Cl)CCCC3)c1ccco1,.,.,.,.,.,.
O=C(CCCc1cccs1)Nc1nc2c(s1)CCCC2,.,.,.,48.1,.,.
COc1ccc2c(c1)CCc1c(C(=O)NCCCn3ccnc3)noc1-2,.,36,.,.,.,.
COc1ccc2c(c1)CCc1c(C(=O)NCCN3CCOCC3)noc1-2,.,58,.,.,.,.
COC(=O)c1ccccc1NC(=O)c1cc2sccc2n1C,.,31,.,.,.,.
O=C(CNC(=O)c1ccco1)OCN1C(=O)c2ccccc2C1=O,.,.,.,.,21.5,25.2
Cc1onc(-c2ccccc2Cl)c1C(=O)OCC(=O)N1CCCc2ccccc21,.,.,.,.,.,.
SMILES,CatS block,CatG inh,C1s block,CatL inh,CatB inh,CatB mixtures
O=C(COC(=O)c1cnccn1)c1ccc(OC(=O)c2ccccc2)cc1,.,.,26.4,.,.,.
O=C1N=C(N2CCOCC2)S/C1=C1\C(=O)N(Cc2ccccc2)c2ccc(Br)cc21,.,.,.,.,.,.
O=C(NCCCN1CCc2ccccc2C1)C1CCN(c2nnc(-n3cccc3)s2)CC1,.,.,.,78.0,.,.
Cn1c(NC(=O)C2CCCO2)cc(=O)n(C)c1=O (configuration not stated),.,.,.,.,.,.
CCc1nnc(NC(=O)CSc2nnc3c4ccccc4n(C)c3n2)s1,.,.,.,.,.,.
O=C(O)COCc1nc2ccccc2[nH]1,.,.,21.9,.,.,.
O=S(=O)(c1ccccc1)N1CCN(S(=O)(=O)c2ccccc2)C1,.,.,.,.,.,.
CCCn1c(SCC(=O)NCCc2ccc(Cl)cc2Cl)n[nH]c1=O,.,.,.,.,.,.
CCOc1ccc2[nH]c3c(N4CCN(c5ccccn5)CC4)ncnc3c2c1,.,.,69.0,.,.,.
O=C(Oc1ccc(Cl)cc1N1C(=O)CCC1=O)c1ccco1,.,.,26,.,.,.
Cn1c(C(=O)NCCN2CCN(c3ccccc3F)CC2)cc2c(=O)n(C)c3ccccc3c21,.,.,.,.,.,.
CCOc1cc2[nH]c(=S)n(CC3CCCO3)c(=O)c2cc1OCC (configuration not stated),.,.,22.1,.,.,.
O=C(COC(=O)Cc1cccs1)Nc1ccccc1,.,.,.,.,.,.
COc1ccc(-n2c(C)cc(C(=O)CSc3nnc(-c4ccoc4C)n3C)c2C)cc1,.,.,.,.,.,.
C=CCSC1=C(C#N)C(c2ccc(OCC)cc2)CC(=O)N1 (configuration not stated),?,.,.,102.2,.,.
O=C1c2ccccc2C(O)(Cc2ccccc2)N1C1CCCCC1 (configuration not stated),.,.,.,104,.,.
O=C(CSc1nc2ccccc2[nH]1)NCCN1CCCCC1,.,.,.,52.2,.,.
Cc1ccc(Cn2ncc3c(N4CCN(c5ccccc5C)CC4)ncnc32)cc1,.,.,22,.,.,.
O=C(Nc1ccc(OC(F)(F)F)cc1)C1CCCN(S(=O)(=O)c2cccnc2)C1 (configuration not stated),.,.,.,.,.,.
CC1CCN(CCCNC(=O)c2ccc(CS(=O)(=O)Cc3ccccc3F)o2)CC1,.,.,.,.,.,.
CCOC(=O)c1ccc2ncc(C(=O)OCC)c(NCc3ccco3)c2c1,.,.,.,.,.,.
CCOC(=O)C1CCN(C(=O)CSc2ccccc2)CC1,.,.,64.8,.,.,.
Fc1ccccc1N1CCN(Cc2nc(-c3ccc(Cl)cc3Cl)no2)CC1,.,.,.,.,.,.
Cc1cc(OC(=O)c2ccccc2)n(CCC#N)n1,.,65.4,35.5,.,.,.
CCOc1c(Br)cc(C2NS(=O)(=O)N=C3CCCCCN32)cc1OC (configuration not stated),.,.,.,.,.,.
CCN(C(=O)COc1cc(=O)n(C)c2ccccc12)c1cccc(Cl)c1,.,.,.,.,57.1,.
CCOC(=O)c1c(C)n(C(=O)c2ccco2)c(=O)n1C(=O)c1ccco1,.,23,49,.,.,.
CCOC(=O)c1c(NC(=O)CSc2nnnn2CC)sc(C)c1C,.,.,.,.,.,.
COc1ccc(-c2cn3c(C)c(C(=O)N4CCN(c5ccc(OC)cc5)CC4)sc3n2)cc1,.,.,.,.,.,.
COc1ccc(CC(=O)OCc2cc3ccc(C)cc3[nH]c2=O)cc1,.,.,.,.,.,.
